Data as given in the supplement of paper PMC4371806.
Whole data set: some 1,600 compounds, median “plate-normalized OD600 growth (mean of duplicates)” near 0.31, cut for the lowest 2% near 0.23. Shown is part of a subset that was picked to be rich in the lowest values.

Test system: Escherichia coli BW25113
Assay: plate-normalized OD600 growth (mean of duplicates) (OD600 (normalized)); higher = more growth (less inhibition)
Details: 10 µM
Description: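 E. coli BW25113 in LB (100 µl, 96-well, no shaking) was exposed to 10 µM of each compound (here the ChemBridge subset of a ~30,000-member library) and grown at 37°C for 24 h or 15°C for 48 h, in duplicate. Growth was read as OD600 and the duplicate ODs were normalized across screening plates to correct plate-to-plate variation.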

SMILES	plate-normalized OD600 growth (temperature: 15°C, 48 h)	plate-normalized OD600 growth (temperature: 37°C, 24 h)
CC1CCCC(C)N1C(=O)c1ccc(Br)cc1 (stereo unspecified)	0.25	0.617
Cc1cc(C)n(C(=O)c2ccccc2F)n1	0.251	0.635
CCOC(=O)N1CCN(Cc2c(F)cccc2F)CC1	0.263	0.656
O=C1CCCc2c1nc(-c1cccc([N+](=O)[O-])c1)n2O	0.224	0.596
Cc1ccc(C2C(C#N)=C(N)Oc3n[nH]c(C)c32)s1 (stereo unspecified)	0.246	0.658
CCOc1ccccc1N1CCN(C(=O)c2ccccc2C)CC1	0.287	0.646
O=C(O)CSc1ccc(Br)cc1	0.222	0.609
COc1cc(C(=O)n2c(C)nc3ccccc32)cc(OC)c1OC	0.246	0.616
COc1cccc(OC)c1C(=O)N1CCN(Cc2cccc([N+](=O)[O-])c2)CC1	0.266	0.645
O=c1[nH]c2nonc2nc1Nc1ccccc1	0.245	0.603
Clc1ccccc1N1CCN(Cc2ccc(Br)o2)CC1	0.245	0.606
CN(C)c1ccc(CN2CCc3ccccc3C2)cc1	0.244	0.619
O=C(O)c1ccc(S(=O)(=O)c2ccc(O)cc2)cc1	0.247	0.592
O=C(CC1Nc2ccccc2NC1=O)Nc1ccccc1 (stereo unspecified)	0.24	0.597
Fc1ccc(CN2CCN(c3ncccn3)CC2)cc1	0.253	0.629
COc1ccc(N(C(=O)c2ccc(F)cc2)C2=CC3CCC(C2)N3C)cc1 (stereo unspecified)	0.247	0.619
Cc1cc(C)n(C(=O)c2ccc(Cl)cc2)n1	0.256	0.636
Cc1cc([N+](=O)[O-])nn1CC(=O)NCC(C)C	0.264	0.617
COc1ccccc1NS(=O)(=O)c1ccc(C(C)(C)C)cc1	0.254	0.618
Cc1ccc(-c2nc3ccccc3[nH]2)cc1N	0.222	0.616
CCCc1noc2c1C(=O)CC(C)(C)C2	0.261	0.622
CC1(C)CC(=O)C2=C(C1)Nc1ccccc1NC2c1ccc(Br)cc1 (stereo unspecified)	0.275	0.627
CCC1CCCCN1C(=O)c1cccs1 (stereo unspecified)	0.225	0.613
NS(=O)(=O)c1ccc(NC(=O)c2ccccc2Cl)cc1	0.24	0.604
CC1CCC2(CC1)C(C#N)C(=O)NC(=O)C2C#N (stereo unspecified)	0.244	0.615
CCN(CC)CCOc1ccccc1Br	0.233	0.621
O=C(Nc1ccccc1NC(=O)c1ccccc1F)c1ccccc1F	0.263	0.627

SMILES	plate-normalized OD600 growth (temperature: 15°C, 48 h)	plate-normalized OD600 growth (temperature: 37°C, 24 h)
O=[N+]([O-])c1ccc(N2CCN(Cc3cccs3)CC2)cc1	0.22	0.599
CC(=O)Nc1ccc2oc(-c3cccc(I)c3)nc2c1	0.235	0.614
CC(=O)Nc1cccc(NC(=O)Nc2cccc(Cl)c2)c1	0.236	0.585
O=C(Nc1nc(/C=C/c2ccccc2)[nH]c(=O)n1)NS(=O)(=O)c1ccccc1Cl	0.249	0.587
COc1ccc(NCc2ccc(Cl)cc2Cl)cc1OC	0.22	0.625
O=C(Nc1ccc(Cl)cc1)c1ccccc1Br	0.264	0.633
O=C(Nc1ccncc1)c1ccc(Cl)cc1Cl	0.263	0.623
Cn1c2ccccc2c2nc3ccc([N+](=O)[O-])cc3cc21	0.249	0.639
O=C(c1ccc(Br)o1)N1CCN(c2ccc([N+](=O)[O-])cc2)CC1	0.262	0.622
C/C=C(\C)CN1CCN(CCOCCO)CC1	0.269	0.664
CCN(CC)C(=O)c1ccc([N+](=O)[O-])o1	0.247	0.627
COc1ccc(Cc2ccc(OC)c(N)c2)cc1N	0.254	0.632
COc1ccc(Nc2nc(-c3ccc(F)cc3F)cs2)cc1	0.251	0.633
C=CCNC(=O)c1ccc(CN2CCc3ccccc3C2)cc1	0.217	0.6
Cc1[nH]nc2c1C(c1ccccc1I)C(C#N)=C(N)O2 (stereo unspecified)	0.233	0.613
CCSc1sc(SC#N)cc1SC#N	0.207	0.614
Nc1nc(-c2ccco2)nc(-c2ccco2)n1	0.272	0.646
COc1ccc(S(=O)(=O)N2CCCC2)cc1	0.219	0.612
Cc1cc(C)c(S(=O)(=O)Nc2cc(C)on2)c(C)c1	0.243	0.612
Cc1nc(-c2ccccc2)cc(N2CCCC2)n1	0.253	0.616
Cn1cccc1C1Nc2ccccc2NC2=C1C(=O)CC(C)(C)C2 (stereo unspecified)	0.222	0.609
O=C(Nc1ccc(F)cc1F)c1cccc(Br)c1	0.259	0.605
CN1CCCC1CCNC1CC2CCC1C2 (stereo unspecified)	0.299	0.637
Nc1nc2sc3c(c2cc1C(=O)N1CCOCC1)CCCC3	0.253	0.625
CCSc1sc(CC)cc1C(N)=O	0.239	0.621
CCOc1ccc(-c2ncnn2-c2ccc([N+](=O)[O-])cc2)cc1	0.222	0.625
